Experimental data taken from PubChem BioAssay (NCI).
About 79,000 compounds went through this panel and 15% of them were active in at least one assay; those are over-represented in the sample as a whole. Values without a mark were called inactive. Activity calls are given as the source filed them. No stated cut-off is given here; in the data, active means growth inhibition above about 70%; inactive means the rest.

Tests used:
[1] = NCI Yeast Anticancer Drug Screen. Data for the rad50 strain (AID 155);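 further: 0% = growth of vehicle-only cultures of the same strain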; details: S. cerevisiae rad50 strain growth inhibition, hits give high values
In short: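 Compounds were tested on a yeast strain with an engineered DNA damage repair alteration; the reported value is growth inhibition normalised to vehicle treatment.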

[2] = NCI Yeast Anticancer Drug Screen. Data for the mec2-1 strain (AID 157); details: S. cerevisiae mec2-1 strain, hits give high values
In short: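 Yeast mec2-1 mutant treated with compound. Readout: growth inhibition vs vehicle controls.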

[3] = NCI Yeast Anticancer Drug Screen. Data for the sgs1 mgt1 strain (AID 161);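 further: 0% = growth of cultures given vehicle only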; details: S. cerevisiae sgs1 mgt1 strain, hits give high values
In short: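 Genetically altered yeast, compound exposure, growth inhibition relative to vehicle.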

[4] = NCI Yeast Anticancer Drug Screen. Data for the cln2 rad14 strain (AID 165);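 further: 0% = growth equal to vehicle treated cultures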; details: S. cerevisiae cln2 rad14 strain, hits give high values
In short: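 cln2 rad14 yeast strain; compound exposure; growth inhibition read vs vehicle controls.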

[5] = NCI Yeast Anticancer Drug Screen. Data for the bub3 strain (AID 167); details: S. cerevisiae bub3 mutant strain, hits give high values
In short: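 Growth of a checkpoint-deficient yeast mutant is measured after compound exposure. Values represent inhibition relative to vehicle.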

[6] = NCI Yeast Anticancer Drug Screen. Data for the mlh1 rad18 strain (AID 175); details: S. cerevisiae mlh1 rad18 strain growth inhibition, hits give high values
In short: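 Yeast w/ defined DNA-repair lesions; compound exposure; growth vs vehicle controls → % inhibition.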

[7] = at 5.0 µM (retest, dose inferred, filed as 0.5)
[8] = at 50.0 µM (retest, dose inferred, filed as 5.0)

O=[N+]([O-])c1cc(I)c(O)c(/C=N/NS(=O)(=O)c2ccc(Cl)cc2)c1
growth inhibition [1, 7]: -3%
growth inhibition [1, 8]: 11%
growth inhibition ([1]; at 50.0 µM): 88.5% (active)
growth inhibition [2, 7]: -8%
growth inhibition [2, 8]: 1%
growth inhibition ([2]; at 50.0 µM): 75.1% (active)
growth inhibition [3, 7]: -1%
growth inhibition [3, 8]: 17%
growth inhibition ([3]; at 50.0 µM): 77.7% (active)
growth inhibition [4, 7]: -9%
growth inhibition [4, 8]: -1%
growth inhibition ([4]; at 50.0 µM): 62.2%
growth inhibition [5, 7]: -6%
growth inhibition [5, 8]: -1%
growth inhibition ([5]; at 50.0 µM): 72% (active)
growth inhibition [6, 7]: -2%
growth inhibition [6, 8]: 4%
growth inhibition ([6]; at 50.0 µM): 91.8% (active)

CCCCCCCCC1CCNCC1
growth inhibition [1, 7]: 39%
growth inhibition [1, 8]: 28%
growth inhibition ([1]; at 50.0 µM): 85.5% (active)
growth inhibition [2, 7]: -6%
growth inhibition [2, 8]: 47%
growth inhibition ([2]; at 50.0 µM): 87.7% (active)
growth inhibition [3, 7]: 26%
growth inhibition [3, 8]: 71% (active)
growth inhibition ([3]; at 50.0 µM): 92.2% (active)
growth inhibition [4, 7]: 33%
growth inhibition [4, 8]: 38%
growth inhibition ([4]; at 50.0 µM): 72.5% (active)
growth inhibition [5, 7]: 36%
growth inhibition [5, 8]: 62%
growth inhibition ([5]; at 50.0 µM): 90.3% (active)
growth inhibition [6, 7]: 20%
growth inhibition [6, 8]: 23%
growth inhibition ([6]; at 50.0 µM): 89.8% (active)

CCC[CH2][Ge]([CH2]CCC)([CH2]CCC)[O]C(C)=O
growth inhibition [1, 7]: 2%
growth inhibition [1, 8]: 9%
growth inhibition ([1]; at 50.0 µM): 54.1%
growth inhibition [2, 7]: 0%
growth inhibition [2, 8]: 19%
growth inhibition ([2]; at 50.0 µM): 27.3%
growth inhibition [3, 7]: 4%
growth inhibition [3, 8]: 21%
growth inhibition ([3]; at 50.0 µM): 61.8%
growth inhibition [4, 7]: 1%
growth inhibition [4, 8]: -1%
growth inhibition ([4]; at 50.0 µM): 70.8% (active)
growth inhibition [5, 7]: -2%
growth inhibition [5, 8]: 6%
growth inhibition ([5]; at 50.0 µM): 19.2%
growth inhibition [6, 7]: 2%
growth inhibition [6, 8]: 11%
growth inhibition ([6]; at 50.0 µM): 52.8%

C[CH2][Sn]([CH2]C)([O]C(=O)c1c(F)cccc1F)[O][Sn]([CH2]C)([CH2]C)[O]C(=O)c1c(F)cccc1F
growth inhibition [1, 7]: 40%
growth inhibition [1, 8]: 89% (active)
growth inhibition ([1]; at 50.0 µM): 81.3% (active)
growth inhibition [2, 7]: 34%
growth inhibition [2, 8]: 95% (active)
growth inhibition ([2]; at 50.0 µM): 81.8% (active)
growth inhibition [3, 7]: 36%
growth inhibition [3, 8]: 95% (active)
growth inhibition ([3]; at 50.0 µM): 83.2% (active)
growth inhibition [4, 7]: 28%
growth inhibition [4, 8]: 84% (active)
growth inhibition ([4]; at 50.0 µM): 72.4% (active)
growth inhibition [5, 7]: 45%
growth inhibition [5, 8]: 72% (active)
growth inhibition ([5]; at 50.0 µM): 78.5% (active)
growth inhibition [6, 7]: 44%
growth inhibition [6, 8]: 93% (active)
growth inhibition ([6]; at 50.0 µM): 78.2% (active)

O=c1ccccc(Br)c1O
growth inhibition [1, 7]: 12%
growth inhibition [1, 8]: 97% (active)
growth inhibition ([1]; at 50.0 µM): 98.7% (active)
growth inhibition [2, 7]: 10%
growth inhibition [2, 8]: 93% (active)
growth inhibition ([2]; at 50.0 µM): 97.8% (active)
growth inhibition [3, 7]: 6%
growth inhibition [3, 8]: 97% (active)
growth inhibition ([3]; at 50.0 µM): 99.6% (active)
growth inhibition [4, 7]: 19%
growth inhibition [4, 8]: 87% (active)
growth inhibition ([4]; at 50.0 µM): 93.1% (active)
growth inhibition [5, 7]: 8%
growth inhibition [5, 8]: 98% (active)
growth inhibition ([5]; at 50.0 µM): 97.6% (active)
growth inhibition [6, 7]: 9%
growth inhibition [6, 8]: 97% (active)
growth inhibition ([6]; at 50.0 µM): 98.9% (active)

CCNC(=S)NNC(=S)NNc1ccccc1
growth inhibition [1, 7]: 52%
growth inhibition [1, 8]: 98% (active)
growth inhibition ([1]; at 50.0 µM): 41.3%
growth inhibition [2, 7]: 63%
growth inhibition [2, 8]: 100% (active)
growth inhibition ([2]; at 50.0 µM): 38.5%
growth inhibition [3, 7]: 31%
growth inhibition [3, 8]: 70% (active)
growth inhibition ([3]; at 50.0 µM): 66.8%
growth inhibition [4, 7]: 45%
growth inhibition [4, 8]: 63%
growth inhibition ([4]; at 50.0 µM): 3.85%
growth inhibition [5, 7]: 36%
growth inhibition [5, 8]: 77% (active)
growth inhibition ([5]; at 50.0 µM): 60.5%
growth inhibition [6, 7]: 47%
growth inhibition [6, 8]: 100% (active)
growth inhibition ([6]; at 50.0 µM): 38.5%

O=C(CNC(=O)C(CSCc1ccccc1)NC(=O)OCc1ccccc1)Oc1c(Cl)c(Cl)c(Cl)c(Cl)c1Cl (configuration not stated)
growth inhibition [1, 7]: 10%
growth inhibition [1, 8]: 34%
growth inhibition ([1]; at 50.0 µM): 46.9%
growth inhibition [2, 7]: 8%
growth inhibition [2, 8]: 30%
growth inhibition ([2]; at 50.0 µM): 61.9%
growth inhibition [3, 7]: 2%
growth inhibition [3, 8]: 30%
growth inhibition ([3]; at 50.0 µM): 68.8%
growth inhibition [4, 7]: 3%
growth inhibition [4, 8]: 20%
growth inhibition ([4]; at 50.0 µM): 25.6%
growth inhibition [5, 7]: -4%
growth inhibition [5, 8]: 13%
growth inhibition ([5]; at 50.0 µM): 15.9%
growth inhibition [6, 7]: 9%
growth inhibition [6, 8]: 51%
growth inhibition ([6]; at 50.0 µM): 66.4%

CCOc1c(N=Nc2ccccc2OC)c(C)nn1C(N)=S
growth inhibition [1, 7]: 6%
growth inhibition [1, 8]: 24%
growth inhibition ([1]; at 50.0 µM): 8.85%
growth inhibition [2, 7]: -10%
growth inhibition [2, 8]: 21%
growth inhibition ([2]; at 50.0 µM): 3.9%
growth inhibition [3, 7]: -5%
growth inhibition [3, 8]: 41%
growth inhibition ([3]; at 50.0 µM): 9.1%
growth inhibition [4, 7]: -2%
growth inhibition [4, 8]: 3%
growth inhibition ([4]; at 50.0 µM): -20.6%
growth inhibition [5, 7]: 1%
growth inhibition [5, 8]: 14%
growth inhibition ([5]; at 50.0 µM): 22.9%
growth inhibition [6, 7]: -4%
growth inhibition [6, 8]: 21%
growth inhibition ([6]; at 50.0 µM): 29.9%

CCN(CC)CCOc1ccc(-c2nc3cc(Cl)ccc3s2)cc1
growth inhibition [1, 7]: 29%
growth inhibition [1, 8]: 88% (active)
growth inhibition ([1]; at 50.0 µM): 75% (active)
growth inhibition [2, 7]: 54%
growth inhibition [2, 8]: 86% (active)
growth inhibition ([2]; at 50.0 µM): 35.8%
growth inhibition [3, 7]: 23%
growth inhibition [3, 8]: 91% (active)
growth inhibition ([3]; at 50.0 µM): 91% (active)
growth inhibition [4, 7]: 31%
growth inhibition [4, 8]: 84% (active)
growth inhibition ([4]; at 50.0 µM): 48%
growth inhibition [5, 7]: 61%
growth inhibition [5, 8]: 90% (active)
growth inhibition ([5]; at 50.0 µM): 85.7% (active)
growth inhibition [6, 7]: 39%
growth inhibition [6, 8]: 82% (active)
growth inhibition ([6]; at 50.0 µM): 83.3% (active)
